Data taken from PubChem BioAssay.

Tests used:
[1] = system: Human papillomavirus type 1a protein E7 (residues 44-93); assay: small molecules binding HPV E7 44-93 – biochemical, small-molecule microarray, residues 44-93, 635 nm fluorescence, primary screen (AID 1108); settings: fluorescence 635 nm, higher = more signal;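 further: E7 fragment applied at 1 µg/mL in TBST for 1 h at 4 C; score combines spot fluorescence with its signal to noise ratio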
[2] = hepatitis C replication reporter changes, two-sided – Huh7 cells, luciferase reporter, HCV replication inhibitor project, primary screen (AID 1109); settings: Huh7 HCV replicon luciferase reporter, 48 h; higher = more signal;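 further: huh7 hepatoma cells harbouring a luciferase neomycin HCV replicon reporter; luciferase luminescence as measure of HCV replicon replication; test concentration not given here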
[3] = target: Left-right determination factor 2 (Homo sapiens) (UniProt O00292); assay: small molecules binding LEFTY2 protein – biochemical, small-molecule microarray, 635 nm fluorescence scan, primary screen (AID 1110); settings: higher = more signal
Chain of Left-right determination factor 2 (Homo sapiens) (O00292 whole entry, looked up): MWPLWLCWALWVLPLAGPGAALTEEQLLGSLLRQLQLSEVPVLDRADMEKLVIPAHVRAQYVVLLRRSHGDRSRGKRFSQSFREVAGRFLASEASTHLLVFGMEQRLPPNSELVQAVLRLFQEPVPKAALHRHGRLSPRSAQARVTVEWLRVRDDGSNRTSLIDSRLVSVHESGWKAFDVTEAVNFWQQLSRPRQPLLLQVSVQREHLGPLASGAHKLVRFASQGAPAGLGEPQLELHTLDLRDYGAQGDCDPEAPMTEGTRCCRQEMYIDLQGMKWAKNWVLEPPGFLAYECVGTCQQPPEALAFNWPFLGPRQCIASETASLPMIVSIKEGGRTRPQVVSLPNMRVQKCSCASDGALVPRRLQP

[4] = target: Calmodulin-1 (Homo sapiens) (UniProt P0DP23); assay: small molecules binding calmodulin-1 with EGTA – biochemical, small-molecule microarray, Cy5-labelled CALM1, profiling panel (AID 1111); settings: Cy5-CALM1 binding fluorescence, higher = more signal;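 further: labelled calmodulin applied in Tris saline Tween buffer holding calcium plus EGTA and DTT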
[5] = target: Calmodulin-1 (Homo sapiens) (UniProt P0DP23); assay: small molecules binding Ca-loaded calmodulin-1 – biochemical, small-molecule microarray, Cy5-labelled CALM1, plus calcium, artefact control for SMM control-protein annotation, profiling panel (AID 1112); settings: Cy5-CALM1 binding fluorescence, higher = more signal;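 further: score merges spot fluorescence with signal to noise from triplicate slides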
[6] = probe aWnt5a binding to arrayed compounds – biochemical, biotinylated probe, 635/667 nm fluorescence, primary screen (AID 1113); settings: small-molecule microarray, higher = more signal;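 further: score merges 667 nm fluorescence intensity with signal-to-noise per printed feature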
[7] = probe aShh binding to arrayed compounds – biochemical, biotinylated probe, 635/667 nm fluorescence, primary screen (AID 1114); settings: small-molecule microarray, higher = more signal;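 further: probe is biotin-labelled aShh protein from a stem cell growth factor screen; measures binding of labelled protein to compounds printed on the slide; score merges feature fluorescence at 667 nm with signal-to-noise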
[8] = probe aNog binding to arrayed compounds – biochemical, biotinylated probe, 635/667 nm fluorescence, primary screen (AID 1115); settings: small-molecule microarray, higher = more signal;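 further: probe is biotinylated aNog protein used at 0.15 µg/mL for 1 h at 4 C; z-score combines 667 nm fluorescence of each spot with its signal to noise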
[9] = target: Torsin-1A-interacting protein 1 (Homo sapiens) (UniProt Q5JTV8); assay: compound microarray binding of lysate hLAP1 – cell lysate, small-molecule microarray, COS7 lysate, 635/667 nm fluorescence, primary screen (AID 1116); settings: 635 nm fluorescence, higher = more signal
Chain of Torsin-1A-interacting protein 1 (Homo sapiens) (Q5JTV8 whole entry, looked up): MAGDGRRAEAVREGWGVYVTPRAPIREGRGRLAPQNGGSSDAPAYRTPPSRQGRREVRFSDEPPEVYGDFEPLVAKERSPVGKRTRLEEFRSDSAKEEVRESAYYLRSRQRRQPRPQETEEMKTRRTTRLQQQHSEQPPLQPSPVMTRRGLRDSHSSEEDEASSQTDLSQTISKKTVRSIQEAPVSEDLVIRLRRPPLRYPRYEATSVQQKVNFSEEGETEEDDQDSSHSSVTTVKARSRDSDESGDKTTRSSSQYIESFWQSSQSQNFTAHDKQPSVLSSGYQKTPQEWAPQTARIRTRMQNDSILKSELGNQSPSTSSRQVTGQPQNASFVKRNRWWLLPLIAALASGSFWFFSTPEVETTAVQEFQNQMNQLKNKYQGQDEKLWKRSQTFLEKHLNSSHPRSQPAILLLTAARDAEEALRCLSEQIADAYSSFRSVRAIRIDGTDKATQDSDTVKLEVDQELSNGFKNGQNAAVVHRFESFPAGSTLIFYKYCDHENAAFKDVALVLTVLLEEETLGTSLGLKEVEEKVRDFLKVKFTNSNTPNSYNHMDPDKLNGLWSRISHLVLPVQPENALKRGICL

[10] = target: Alpha-bungarotoxin (Bungarus multicinctus) (UniProt P60615); assay: compounds binding labelled alpha-BTX control protein – biochemical, small-molecule microarray, Alexa647 label, 635/667 nm fluorescence, artefact control for SMM control protein annotation, profiling panel (AID 1117); settings: alpha-BTX-A647 binding fluorescence, higher = more signal
Chain of Alpha-bungarotoxin (Bungarus multicinctus) (P60615 whole entry, looked up): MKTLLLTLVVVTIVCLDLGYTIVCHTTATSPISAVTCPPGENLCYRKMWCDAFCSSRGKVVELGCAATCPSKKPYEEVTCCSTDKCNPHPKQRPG

SMILES	composite z-score [1]	z-score [2]	composite z-score [3]	composite z-score [4]	composite z-score [5]	composite z-score [6]	composite z-score [7]	composite z-score [8]	composite z-score [9]	composite z-score [10]
COc1ccc(C(O)C2C=CC3C(=O)N(C)C(=O)C3N2N2CCCCC2)cc1 (stereo not given)	0.069	0.633	0.108	0.204	0.3	0.1	0.457	1.07	2.36	0.55
CN(C)CCCN1C(=O)[C@@]2(c3ccc([N+](=O)[O-])cc3)CC(=O)N(CC34CC5CC(CC(C5)C3)C4)[C@@H]2c2ccc(CO)cc21	0.869	-1.49	-0.741	-0.301	-0.828	-0.152	0.111	-0.302	-0.301	-0.0251
CC[C@H]1C2=C3C(CC[C@H]4C(OCc5ccc(F)cc5C(F)(F)F)OC[C@](C)([C@@H]34)N(C(=O)OC(C)(C)C)C2)C2COC(=O)OCC21 (stereo not given in full)	1.34	-2.1	-0.532	2.48	0.911	-0.0297	0.246	-0.712	0.713	0.347
COCCOC(=O)N1C(=O)[C@@]2(c3cc(C#CC4(O)CCCCCC4)ccc31)[C@H](C(N)=O)[C@H]1C(=O)O[C@H](c3ccccc3)[C@H](c3ccccc3)N1[C@@H]2c1ccccc1OCCO	1.38	-3.3	0.339	-0.0545	-0.0174	-0.0758	-0.223	-0.531	0.529	1.01
CC=CC(O)C1C=CC2C(=O)N(C)C(=O)C2N1N1CCCCC1 (stereo not given)	1.15	0.121	0.364	1.41	0.127	0.0559	-0.151	-0.39	0.923	1.1
C=CCNC(=O)[C@@H]1[C@H]2C(=O)O[C@H](c3ccccc3)[C@H](c3ccccc3)N2[C@H](c2ccccc2OCCO)[C@@]12C(=O)N(C(=O)OCCOC)c1ccc(C#CC3=CCCCC3)cc12	0.829	-2.12	0.167	0.743	-0.0835	-0.124	-0.0553	0.394	1.15	1.59
COc1ccc([Si](C)(C)[C@H]2[C@H](CCn3cc(CCO)nn3)O[C@@]3(C(=O)N(Cc4ccc(N5C(=O)c6cccc7cccc5c67)cc4)c4ccccc43)[C@@H]2C)cc1	1.4	-5.13	0.691	0.778	0.487	-0.117	0.0121	0.298	0.537	1.08
CN(C)C(=O)[C@]1(CCC(=O)OC(C)(C)C)N=C(c2ccc(OCCCO)cc2)O[C@@H]1c1ccccc1	1.17	0.381	0.119	0.989	0.744	0.14	0.0793	0.289	2.76	0.654
C[C@@H]1ON(c2ccc(C(=O)OC(C)(C)C)cc2)[C@H](c2ccc(Br)cc2)[C@H]1C(=O)N1C(=O)OC[C@H]1Cc1ccccc1	1.38	1.05	0.498	0.79	-0.115	-0.0643	-0.138	0.25	0.323	0.544
NC(=O)NCC#Cc1ccc2c(c1)[C@]1(C(=O)N2)[C@H](C(=O)Nc2nc3ccccc3s2)[C@H]2C(=O)O[C@H](c3ccccc3)[C@H](c3ccccc3)N2[C@@H]1c1ccc(O)cc1	0.944	-0.797	0.215	1.29	0.414	-0.0445	-0.0243	0.23	0.187	1.64
NC(=O)NCC#Cc1ccc2c(c1)[C@]1(C(=O)N2)[C@H](C(=O)O)[C@H]2C(=O)O[C@H](c3ccccc3)[C@H](c3ccccc3)N2[C@@H]1c1ccccc1OCCO	0.497	0.393	0.28	2.05	1.01	0.0354	-0.412	0.91	1.45	3.27
O=C(O)[C@H](Cc1ccccc1)n1cc(-c2ccccn2)nn1	0.55	0.107	-0.0097	0.429	0.33	-0.152	-0.0866	-0.0827	0.524	0.35
O=C1O[C@@H](c2ccccc2)[C@@H](c2ccccc2)N2[C@@H](c3ccccc3OCCO)[C@]3(C(=O)Nc4ccc(C#CCCO)cc43)[C@@H](C(=O)Nc3nc4ccccc4s3)[C@H]12	-0.503	-2.12	1.02	1.7	0.64	-0.0572	-0.289	-0.523	0.326	1.82
CCCC[C@@H]1C[C@H]1[C@@H](NC(=O)c1cccnc1)c1ccc(-c2ccccc2)cc1	-0.447	-1.95	-1.99	-0.297	0.742	-0.141	2.01	-0.744	-1.2	-0.556
